iPSC survival up – enhancers of single-cell hiPSC survival, primary screen, ATPlite luminescence | 100% = ROCK inhibitor wells, 0% = DMSO | survival enhancement, % at 20 µM | 360,000 tested, 0.044% active | AID 602274, 2012; in the data active = survival enhancement above about 18%;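 also: cells exposed to compounds for 16 hours before the ATP read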
Myeloid diff 2 – induction of myeloid progenitor differentiation, primary screen, cell-based, flow cytometry, MLPCN library; ER-HoxA9 myeloid progenitors, lysozyme-GFP differentiation; 360,000 tested, 1% active; calls only at 10 µM;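 active = normalized GFP-positive differentiation at or above the plate's own cutoff, the solvent-only control mean plus 3 SD; inconclusive = no clear call, values can overlap the other calls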;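 also: cells exposed to compound for four days before flow analysis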
Cardio protect – cardioprotection against H2O2-induced cell death, primary screen, uHTS, H9c2 cells, ATPLite luminescence; protection from H2O2 cell death, % at 20 µM; 360,000 tested, 0.63% active; H9c2 cardiomyocytes, H2O2 injury protection, 2 h;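 active = compounds giving at least 50% protection of heart cells from peroxide-induced death in the single-dose screen, raw or plate-pattern-corrected value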;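 also: 0% = DMSO wells with peroxide and 100% = DMSO wells without peroxide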
ABCB6 inh MLPCN – ABCB6 transporter inhibitors, primary screen, K562-ABCB6 cells, flow cytometry, MLPCN library | ATP-binding cassette sub-family B member 6 (Homo sapiens), Q9NP58 | fluorescence ratio to DMSO, % at 10 µM | 360,000 tested, 0.19% active | K562-ABCB6 porphyrin accumulation, 1 h; stronger effect = lower value;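 active = fluorescence ratio to DMSO below 75%, the collection mean minus 3 SD; inconclusive = too few cells collected in the well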;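 also: signal is porphyrin accumulated inside mitochondria; 100% equals median channel fluorescence of DMSO control wells; lower ratio means ABCB6 inhibition with less porphyrin fluorescence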
Target sequence (Q9NP58 whole entry, looked up): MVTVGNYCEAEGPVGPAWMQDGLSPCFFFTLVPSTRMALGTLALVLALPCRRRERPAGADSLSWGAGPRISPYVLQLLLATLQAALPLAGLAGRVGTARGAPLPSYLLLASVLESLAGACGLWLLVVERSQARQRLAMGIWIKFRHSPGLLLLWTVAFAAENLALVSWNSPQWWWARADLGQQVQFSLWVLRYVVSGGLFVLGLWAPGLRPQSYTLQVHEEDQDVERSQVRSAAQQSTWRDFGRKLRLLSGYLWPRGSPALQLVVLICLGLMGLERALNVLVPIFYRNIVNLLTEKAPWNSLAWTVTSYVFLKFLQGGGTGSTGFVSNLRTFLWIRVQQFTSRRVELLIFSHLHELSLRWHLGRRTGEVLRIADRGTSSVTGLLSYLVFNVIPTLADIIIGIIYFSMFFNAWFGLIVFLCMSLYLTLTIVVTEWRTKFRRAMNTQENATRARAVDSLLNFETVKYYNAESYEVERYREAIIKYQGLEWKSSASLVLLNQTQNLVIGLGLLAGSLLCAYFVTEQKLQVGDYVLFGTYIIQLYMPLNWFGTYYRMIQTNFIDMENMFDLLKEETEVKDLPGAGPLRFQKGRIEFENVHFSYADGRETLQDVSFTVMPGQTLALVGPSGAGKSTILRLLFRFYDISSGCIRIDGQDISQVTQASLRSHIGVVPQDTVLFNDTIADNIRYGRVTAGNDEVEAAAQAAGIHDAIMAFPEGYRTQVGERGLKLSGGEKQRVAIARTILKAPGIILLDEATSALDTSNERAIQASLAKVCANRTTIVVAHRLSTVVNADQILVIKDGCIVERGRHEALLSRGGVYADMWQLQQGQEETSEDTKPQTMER
MIN6 prolif – inducers of MIN6 beta-cell proliferation, primary screen, ATP luminescence, uHTS; 330,000 tested, 0.29% active; proliferation, % at 10 µM; MIN6 cells proliferation, ATPlite luminescence, 48 h; cells starved in 0.2% serum; 100% = growth in 10% serum; AID 2380, 2010;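 active = compounds whose signal lies at least 3.5 SD above the mean of all wells on their plate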;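 also: 0% = DMSO-treated cells in low-serum medium and 100% = 10% serum control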
Active calls of the source: *; i = inactive; u = inconclusive; x = no result shown; + = active, no number. Most compounds without a hit are left out; they make up all but 2.2% or so of the library.

SMILES	iPSC survival up	Myeloid diff 2	Cardio protect	ABCB6 inh MLPCN	MIN6 prolif
O=C(c1ccccc1)c1nc2ccccc2n(CCCn2c(=O)c(C(=O)c3ccccc3)nc3ccccc32)c1=O	-2	+	12	95	1
COc1ccccc1NC(=O)c1ccc(NC(=O)Cc2n[nH]c(=O)c3ccccc23)cc1	0	i	70*	94	2
CC(C)CCNC(=O)CNC(=S)N(CCCN1CCOCC1)Cc1cccs1	-1	i	1	98	-2
O=c1[nH][nH]cc1C=Nc1ccccc1Cl	2	i	2	100	-1
Cc1ccc(C(=O)Nc2nc3ccccc3n2CCN2CCCC2)cc1	-1	i	4	97	-4
COc1ccc(C(=O)Oc2ccc3c(C)cc(=O)oc3c2C(C)=O)cc1	0	i	1	95	0
Cc1cccc(C(O)c2ncc(-c3ccccc3Cl)[nH]2)c1C (centres undefined)	-2	i	-6	101	x
CC(=O)[C@H]1CC[C@H]2[C@@H]3CCC4=CC(=O)CC[C@]4(C)[C@H]3CC[C@]12C	3	i	-12	101	0
Nc1nc(N)c2cc(Sc3ccc(Cl)cc3)ccc2n1	1	u	-11	98	x
COc1ccccc1-n1cc(-c2ccc(Cl)cc2)[nH]c1=O	0	i	1	100	0
Cc1c(Cl)c([N+](=O)[O-])nn1Cc1ccc(C(=O)Nc2ccc(Cl)cn2)o1	-2	i	3	96	0
CCOc1ccc(NC(=O)CN(C)C(=O)c2cc(S(=O)(=O)N3CCCCC3)ccc2Cl)cc1OCC	0	i	-1	90	3
CCCCCC(=O)N1C[C@@H](n2cc(-c3ccc(F)cc3)nn2)[C@H](O)C[C@@H]1c1ccccc1	-1	i	2	102	x
Cc1ccc(C2C(C#N)=C(N)SC(N)=C2C#N)c(C)c1	4	+	2	124	-1
COc1ccc(OCC(=O)NCc2n[nH]c(=O)c3ccccc23)cc1	0	i	78*	100	0
O=C1NC[C@@H]2CCCN2C1=O	-2	i	x	95	x
COc1ccc(C)cc1Nc1nc(-c2c[nH]c3ccccc23)cs1	1	+	-14	126	-5
COc1ccc([C@H]2/C=C\CN(S(=O)(=O)c3cccc4cccnc34)[C@@H](C)C(=O)N2Cc2ccc(F)cc2)cc1	-3	i	-2	97	-6
CCOc1cc(N2CCOCC2)c(OCC)cc1NC(=O)c1[nH]c(C)c(C(C)=O)c1C	2	i	22	96	-5
COc1ccc(N2CC(C(=O)NCCC3=CCCCC3)CC2=O)c(OC)c1 (centres undefined)	0	i	-4	100	6
COC(=O)c1ccc2c(c1)NC(=O)c1ccccc1S2	-1	i	-2	91	1
CN1CCN(C(=O)c2ccc3c(c2)N(Cc2ccccc2F)C(=O)c2ccccc2S3=O)CC1 (centres undefined)	0	i	-2	99	-2
COc1c(C)cc(C(O)c2ncc(-c3ccccc3C)[nH]2)cc1C (centres undefined)	-2	i	-3	92	x
COc1ccc(N(CC(=O)Nc2ccc3c(c2)OCCO3)S(=O)(=O)c2cccc(C)c2)cc1	0	x	16	101	-1
COc1cc(/C=C/c2nc(-c3ccccc3O)n[nH]2)cc(OC)c1OC	-1	u	66*	94	0
SMILES	iPSC survival up	Myeloid diff 2	Cardio protect	ABCB6 inh MLPCN	MIN6 prolif
Cc1ccc(S(=O)(=O)N2CCCCC2C(=O)N2CCN(Cc3ccccc3)CC2)cc1 (centres undefined)	-2	i	3	104	-2
Cc1c(C(=O)N/N=C/c2c(O)ccc3ccccc23)nnn1-c1nonc1N	1	u	60*	99	-2
CC(=O)Nc1cccc(-c2ccnc3c2CC(C(=O)Nc2cccc(NS(C)(=O)=O)c2)O3)c1 (centres undefined)	1	i	12	99	x
O=C(Nc1c(C(=O)N2CCOCC2)cnn1-c1ccccc1)c1cccc(F)c1	0	i	2	101	0
COc1ccc(NC(=O)C2Cc3c(-c4cccc(C(C)=O)c4)ccnc3O2)cc1OC (centres undefined)	0	u	-20	90	x
O=C(CCC(=O)Nc1ccc(F)cc1)N/N=C/c1ccc(O)cc1O	-1	i	74*	100	-3
C=CCn1c(SCC(=O)Nc2nccs2)nnc1-c1cc2cccc(OC)c2o1	3	i	14	72*	0
COc1cccc(N2CCN(C(=O)CCCCCNc3nc(=S)[nH]c4ccccc34)CC2)c1	0	i	-4	102	-4
COc1cc(/C=c2\s/c(=C(/C#N)C(=O)N3CCCC3)n(-c3ccccc3)c2=O)ccc1O	2	i	58*	106	-1
Cn1nc(-c2ccccc2F)c2cc(C(=O)Nc3ccc4c(c3)OCCO4)sc21	-1	i	56*	93	-5
O=[N+]([O-])c1ccc(C2=Nc3cc(Cl)ccc3OC2)cc1	-2	i	-7	99	2
CSc1sc(C)cc1C=O	2	i	8	101	1
O=C(Nc1ccccc1)c1nc[nH]c1C(=O)NCCCCCCNC(=O)c1[nH]cnc1C(=O)Nc1ccccc1	-2	i	97*	91	-6
O=C(O)c1ccccc1NC(c1ccccc1)c1ccc2cccnc2c1O (centres undefined)	-1	i	59*	95	x
CCN(CC)C(=O)c1cccc(-c2csc(C(O)c3ccccc3)n2)c1 (centres undefined)	-3	i	-11	103	x
N#CCCn1c(-c2nonc2NC(=O)c2ccccc2Cl)nc2ccccc21	0	i	-11	99	1
COc1ccccc1N=Nc1c(O)[nH]c2ccc(Br)cc12	0	+	-1	232	1
Cc1ccc(Cl)cc1N1CCN(C(=O)c2ccc(CS(=O)Cc3ccc(Cl)cc3)o2)CC1 (centres undefined)	0	i	6	101	-6
COCCOc1ccc(C(F)(F)F)cc1NC(=O)c1ccc(C)cc1	-1	i	-11	102	0
CCSC1=N/C(=C\C=C2/Oc3ccccc3N2CC)C(=O)S1	0	+	-11	221	-5
NC(=O)c1ccc(Nc2nc(C(N)c3ccccc3Cl)cs2)cc1 (centres undefined)	28*	i	-2	97	x
C(=N\Nc1nc2ccccc2[nH]1)/c1ccc2ncccc2c1	0	+	4	101	-4

Screens deposited in PubChem BioAssay by several laboratories.
